PMC5540273 (PLoS ONE, 2017)

Tests used:
Settings in all cases: concentration: 1 μM, replicates: in singlicate; n = 1
CDK3 = tested on: CDK3
CDK4-cyclinD1 = tested on: CDK4-cyclinD1
CDK4-cyclinD3 = tested on: CDK4-cyclinD3
CDK4 = tested on: CDK4
CDK5 = tested on: CDK5
CDK7 = tested on: CDK7
CDK8 = tested on: CDK8
CDK9 = tested on: CDK9
CDKL1 = tested on: CDKL1
CDKL2 = tested on: CDKL2
CDKL3 = tested on: CDKL3
CDKL5 = tested on: CDKL5
CHEK1 = tested on: CHEK1
CHEK2 = tested on: CHEK2
CIT = tested on: CIT
CLK1 = tested on: CLK1
CLK2 = tested on: CLK2
CLK3 = tested on: CLK3
CLK4 = tested on: CLK4
CSF1R-autoinhibited = tested on: CSF1R-autoinhibited
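Further: KINOMEscan kinase panel screen.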

SMILES | %Inh (CDK3) [%] | %Inh (CDK4-cyclinD1) [%] | %Inh (CDK4-cyclinD3) [%] | %Inh (CDK4) [%] | %Inh (CDK5) [%] | %Inh (CDK7) [%] | %Inh (CDK8) [%] | %Inh (CDK9) [%] | %Inh (CDKL1) [%] | %Inh (CDKL2) [%] | %Inh (CDKL3) [%] | %Inh (CDKL5) [%] | %Inh (CHEK1) [%] | %Inh (CHEK2) [%] | %Inh (CIT) [%] | %Inh (CLK1) [%] | %Inh (CLK2) [%] | %Inh (CLK3) [%] | %Inh (CLK4) [%] | %Inh (CSF1R-autoinhibited) [%]
COc1cc(Nc2nccc(N3CCC(NC(=O)C(C)c4ccc(Cl)cc4)C3)n2)cc(OC)c1OC (stereo not drawn) [GSK1379757] | 0 | 0 | 0 | 36 | 0 | 0 | 22 | 0 | 9 | 2 | 0 | 0 | 0 | 8 | 9 | 22 | 0 | 43 | 18 | 0
COc1ccc(-c2cc3c(C)nc(N)nc3n([C@H]3CC[C@H](O)CC3)c2=O)cn1 | 8 | 0 | 0 | 0 | 0 | 7 | 0 | 0 | 0 | 0 | 0 | 0 | 0 | 13 | 0 | 0 | 0 | 0 | 0 | 6
Cl.NS(=O)(=O)c1cccc(Nc2cc(-c3ccc(F)cc3)n[nH]2)c1 [GW824645] | 29 | 0 | 0 | 0 | 0 | 1 | 0 | 5 | 3 | 0 | 1 | 0 | 0 | 0 | 2 | 0 | 0 | 0 | 0 | 0
O=C(NCc1cccs1)c1cc(C(=O)c2c(Cl)cccc2Cl)c[nH]1 [GW823670] | 15 | 0 | 0 | 0 | 0 | 0 | 16 | 0 | 8 | 0 | 21 | 0 | 22 | 0 | 16 | 0 | 22 | 0 | 0 | 0
Nc1ncnc2c1ncn2-c1cccc2ccccc12 [SKF-97184] | 0 | 0 | 0 | 13 | 0 | 22 | 38 | 1 | 33 | 0 | 26 | 3 | 0 | 17 | 35 | 0 | 3 | 6 | 0 | 33
Cl.c1ccc(Cn2cnc3cc(Nc4ncnc5ccccc45)ccc32)cc1 [GW272142] | 0 | 0 | 1 | 28 | 0 | 0 | 21 | 0 | 6 | 9 | 0 | 0 | 0 | 0 | 0 | 27 | 0 | 72 | 20 | 0
Nc1n[nH]c2nnc(-c3ccccc3)c(-c3ccccc3)c12 [GW554060] | 17 | 2 | 0 | 22 | 0 | 0 | 14 | 0 | 0 | 0 | 0 | 0 | 24 | 0 | 26 | 23 | 65 | 0 | 12 | 34
COc1ccc(-n2cnc3c(N)ncnc32)cc1 [SKF-97236] | 25 | 0 | 0 | 11 | 8 | 11 | 0 | 0 | 29 | 1 | 0 | 0 | 2 | 0 | 19 | 48 | 48 | 0 | 47 | 0
COc1ccc(Nc2nccc(N3CCC(NS(=O)(=O)c4ccc(NC(C)=O)cc4)C3)n2)cc1 (stereo not drawn) [GSK1379729] | 20 | 8 | 0 | 13 | 12 | 0 | 35 | 0 | 0 | 14 | 4 | 0 | 14 | 0 | 22 | 25 | 0 | 0 | 27 | 0
COC(=O)c1c(-c2ccccc2)c2cc(Br)ccc2c(=O)n1Cc1ccc(NC(=O)CCC(=O)O)cc1 | 5 | 0 | 0 | 8 | 0 | 5 | 0 | 0 | 1 | 0 | 12 | 6 | 0 | 25 | 33 | 0 | 0 | 0 | 17 | 0
COc1cc2ncn(-c3cc(OCc4ccncc4Br)c(C(N)=O)s3)c2cc1OC [GW854278] | 5 | 13 | 0 | 0 | 0 | 0 | 15 | 0 | 14 | 0 | 0 | 0 | 0 | 10 | 3 | 10 | 38 | 0 | 0 | 0
CCC(=O)c1c(-c2ccccc2)c2cc(Cl)ccc2c(=O)n1Cc1cc(C(=O)NC2CC2)n(C)n1 | 0 | 3 | 0 | 0 | 0 | 12 | 14 | 11 | 0 | 3 | 0 | 6 | 0 | 6 | 7 | 0 | 0 | 0 | 0 | 0
CCCNC(=O)Nc1ccc(Oc2ncnc3ccn(C)c23)cc1 | 0 | 0 | 0 | 20 | 19 | 0 | 0 | 0 | 0 | 4 | 18 | 7 | 0 | 0 | 1 | 0 | 0 | 0 | 4 | 7
CCC(=O)c1c(-c2ccccc2)c2cc(Cl)ccc2c(=O)n1Cc1ccc(C(=O)O)cc1 | 0 | 0 | 0 | 0 | 0 | 0 | 4 | 0 | 0 | 7 | 0 | 0 | 0 | 0 | 0 | 0 | 0 | 0 | 0 | 0
COc1cc2ncn(-c3cc(OCc4ccncc4)c(C(N)=O)s3)c2cc1OC [GSK336313] | 10 | 0 | 18 | 0 | 0 | 2 | 0 | 0 | 5 | 15 | 0 | 2 | 0 | 0 | 10 | 42 | 5 | 0 | 0 | 0
CCS(=O)(=O)c1ccc(OC)c(Nc2ncc(-c3ccc(F)cc3)o2)c1.Cl [GW591947] | 0 | 0 | 0 | 14 | 0 | 0 | 19 | 0 | 14 | 29 | 59 | 0 | 0 | 0 | 21 | 25 | 40 | 79 | 23 | 0
CN(C)c1cc(-c2ccc3c(N)n[nH]c3c2)nc(N)n1 [GSK2219329] | 0 | 0 | 0 | 0 | 0 | 0 | 0 | 0 | 7 | 11 | 0 | 0 | 0 | 0 | 23 | 45 | 12 | 0 | 51 | 0
Cc1nnc(-c2ccc3ncn(-c4ccc(S(C)=O)cc4)c3c2)o1 (stereo not drawn) | 4 | 0 | 0 | 0 | 13 | 0 | 16 | 7 | 20 | 0 | 2 | 0 | 1 | 0 | 35 | 46 | 10 | 0 | 40 | 7
CN1C(=O)C(Nc2ccccc2)=C(c2ccccc2)C1=O [SB-300079] | 12 | 9 | 0 | 11 | 5 | 6 | 13 | 1 | 4 | 13 | 19 | 0 | 0 | 0 | 4 | 0 | 18 | 0 | 0 | 0
COc1cc(Nc2ccnc3ccc(C(F)(F)F)cc23)cc(OC)c1OC [GW577382] | 16 | 39 | 0 | 10 | 0 | 1 | 47 | 0 | 6 | 21 | 8 | 0 | 0 | 0 | 11 | 25 | 0 | 0 | 14 | 14
CCC(=O)c1c(-c2ccccc2)c2cc(Cl)ccc2c(=O)n1Cc1cc(S(C)(=O)=O)n(CC(N)=O)n1 | 0 | 0 | 0 | 0 | 0 | 2 | 0 | 0 | 23 | 0 | 16 | 0 | 0 | 0 | 11 | 0 | 7 | 0 | 63 | 0
